Assay outcomes from PubChem BioAssay.
Hits are enriched below; roughly 15% of the tested compounds scored in any of these assays.
RORg inh – blocks mouse ROR gamma transcriptional activity. 5.4% of 310,000 active. Potency, µM (highest dose often 53.6 µM), without a hit: top-dose activity change, negative = inhibition, usual class: inhibitors. Drosophila S2 Gal4-RORgamma UAS-luciferase reporter, 20 h. P51450; further: nearly all actives have a fitted effect of over 60% in size
Target sequence (P51450 whole entry, looked up, the tested form may be a part): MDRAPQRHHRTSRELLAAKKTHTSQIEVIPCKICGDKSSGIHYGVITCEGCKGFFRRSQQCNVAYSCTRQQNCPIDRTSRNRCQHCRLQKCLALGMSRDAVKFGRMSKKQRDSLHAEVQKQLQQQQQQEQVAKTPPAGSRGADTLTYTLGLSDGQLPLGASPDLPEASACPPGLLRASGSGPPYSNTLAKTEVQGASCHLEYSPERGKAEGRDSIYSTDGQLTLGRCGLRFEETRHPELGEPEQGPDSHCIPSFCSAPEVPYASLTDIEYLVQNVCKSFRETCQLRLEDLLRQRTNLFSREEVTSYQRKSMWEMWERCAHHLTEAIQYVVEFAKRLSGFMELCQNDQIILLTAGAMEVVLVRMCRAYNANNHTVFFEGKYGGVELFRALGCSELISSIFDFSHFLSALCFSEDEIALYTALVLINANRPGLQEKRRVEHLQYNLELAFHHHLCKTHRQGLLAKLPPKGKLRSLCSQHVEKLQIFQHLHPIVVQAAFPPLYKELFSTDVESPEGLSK
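Using a luciferase readout, inhibitors were identified by reduced reporter activity in Drosophila cells coexpressing a copper-inducible Gal4–ROR gamma fusion and UAS-driven Photinus luciferase, incubated 20 hr after 700 uM copper sulfate.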
VP16 counter – counter-screen for ROR gamma inhibitors: Gal4-VP16 reporter; Drosophila S2 Gal4-VP16 UAS-luciferase, luminescence, 20 h; Potency, µM (top dose mostly 53.6 µM), inactives show top-dose activity, negative = inhibition, usual class: inhibitors; 3.5% of 310,000 active; AID 2546;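 further: Gal4-VP16 expression switched on by copper sulfate through the metallothionein promoter; nearly all actives have a fitted effect of over 50% in size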
ELG1 repair inh – blocks ELG1-dependent DNA repair in HEK293T cells. HEK293T ELG1-luciferase reporter, luminescence, 16 h; DNA damage induced by 5-fluorouridine. Potency, µM (top dose mostly 46.1 µM), for the others: top-dose activity change, negative = inhibition, most hits filed as inhibitors. 2.3% of 330,000 active. AID 504467; further: nearly all actives have a fitted effect of over 55% in size
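Overnight (16 hr) co-exposure of 2,000 cells/well to 5-fluorouridine and compound at 37 °C preceded detection. Luciferase was quantified via ONE-Glo luminescence; loss of signal denotes inhibition.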
TDP1 cell noCPT – qHTS for Inhibitors of human tyrosyl-DNA phosphodiesterase 1 (TDP1): qHTS in cells in absence of CPT. AID 686978, 2013. 15% of 420,000 active. Potency, µM (highest dose often 46.2 µM), for the others: at the highest dose activity change, negative = growth inhibition, most hits filed as inhibitors. DT40 Tdp1-/- hTDP1 cells, no CPT, ATP luminescence, 48 h; further: nearly all actives have a fitted effect of over 55% in size
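Cells were dispensed at 400 per well, compounds added by pin tool, plates incubated ≥48 hr at 37 °C, then CellTiter-Glo added for 30 min at room temperature before luminescence reading. Line: DT40 Tdp1-/- complemented with hTDP1; camptothecin omitted.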
DT40 TDP1 CPT – DT40-hTDP1 cell growth loss with CPT. chicken DT40 Tdp1-/-;hTDP1 cells + 20 nM CPT, ATP luminescence, 48 h. Potency, µM (series often up to 46.2 µM), for inactives: at the top dose activity change, negative = growth inhibition, actives largely listed as inhibitors. 12% of 420,000 active. AID 686979; further: nearly all actives have a fitted effect of over 55% in size
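Chicken DT40 Tdp1-/- cells complemented with human TDP1, 400 cells/well, exposed to compounds plus 20 nM camptothecin for at least 48 h at 37 C; viability read as ATP content by CellTiter-Glo luminescence.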
12-LOX inh – inhibitors of human 12S-lipoxygenase ALOX12 | Potency, µM (series often up to 108 µM), for inactives: top-dose activity change, negative = inhibition, most hits filed as inhibitors | 1.1% of 580,000 active | purified 12hLO, xylenol orange hydroperoxide absorbance | P18054 | AID 1671190
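Purified human 12hLO at 150 nM in 25 mM Hepes, 0.01% Triton X-100, pH 7.0, preincubated 15 min at room temperature with compound. Reaction started with 40 uM arachidonic acid, 30 min at room temperature. Hydroperoxide measured by Fe-xylenol orange, 573/405 nm absorbance ratio.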
Starred values were filed as active, the others as inactive; [ ] = another dose, or the depositor's remark. The call rests on the fitted dose curve; in most records, active means well fitted curve in the direction sought with a large enough effect; inconclusive means small, poorly fitted or top-dose-only effect, or another doubt; inactive means no such curve, though single readings can be large; an effect the other way counts as inactive or inconclusive. On the % scale 0 is the no-effect control and ±100 the full control effect; potency means the concentration at half of the fitted maximal effect.

For Cc1ccc(C)c(-n2cc(CNCCCn3cccn3)c(-c3ccccc3)n2)c1 the results were RORg inh 10µM*, VP16 counter -7%, ELG1 repair inh -8%, TDP1 cell noCPT 21µM*, DT40 TDP1 CPT 23µM* and 12-LOX inh 0%.
For O=C(N/N=C/C(Cl)=C\c1ccccc1)C1CC1 the results were 12-LOX inh 0%.
Screening O=C(NC1CC1)c1cccc(NC(=O)C2CCN(S(=O)(=O)c3ccccc3C(F)(F)F)CC2)c1 returned TDP1 cell noCPT 26µM*, DT40 TDP1 CPT inconclusive and 12-LOX inh -4%.
For Cc1cc(C)cc(-c2nnc(SCC(=O)N3CCC3)o2)c1 the results were 12-LOX inh -8%.
Cc1ccc(-c2nn3c(C)nnc3s2)cc1NC(=O)c1ccc(-c2ccc(Cl)cc2Cl)o1 was read as RORg inh 30%, VP16 counter inconclusive, ELG1 repair inh -20%, TDP1 cell noCPT 6.5µM*, DT40 TDP1 CPT 7.3µM* and 12-LOX inh -20%.
For COc1ccccc1CNC(=O)N1CCN(Cc2ccc(Br)s2)CC1 the results were 12-LOX inh -13%.
`COc1ccccc1N1CCN(S(=O)(=O)c2ccc([N+](=O)[O-])cc2)CC1` gave TDP1 cell noCPT inconclusive, DT40 TDP1 CPT inconclusive and 12-LOX inh -11%.
For Cc1cc(O)ccc1-c1cc(C(=O)NCc2ccc(F)cc2)[nH]n1 the results were TDP1 cell noCPT -24%, DT40 TDP1 CPT inconclusive and 12-LOX inh 4%.
CCS(=O)(=O)c1ccc2oc(SCC(=O)NCc3ccccc3)nc2c1 was read as RORg inh inconclusive, VP16 counter -30%, ELG1 repair inh -13%, TDP1 cell noCPT -10%, DT40 TDP1 CPT 7% and 12-LOX inh 0%.
For Cc1ccc(N(CC(=O)NCc2ccc3c(c2)OCO3)S(=O)(=O)c2c(C)noc2C)cc1 the results were RORg inh 11%, VP16 counter -4%, ELG1 repair inh -4%, TDP1 cell noCPT 23µM*, DT40 TDP1 CPT inconclusive and 12-LOX inh 7%.
Screening C=CCn1c(-c2cccn(Cc3ccc(Cl)cc3Cl)c2=O)n[nH]c1=S returned RORg inh 2.5µM*, VP16 counter 10µM*, ELG1 repair inh -15%, TDP1 cell noCPT -8%, DT40 TDP1 CPT -27% and 12-LOX inh 45µM*.
CC(=O)c1cccc(NC(=O)c2cc(-c3ccncc3)nc3ccccc23)c1 was read as ELG1 repair inh 21µM*, TDP1 cell noCPT 18µM*, DT40 TDP1 CPT inconclusive and 12-LOX inh -11%.
Screening CCOC(=O)C1(CCOc2ccccc2)CCN(Cc2cccc(OCCO)c2)CC1 returned RORg inh 1%, VP16 counter 3%, ELG1 repair inh inconclusive, TDP1 cell noCPT inconclusive, DT40 TDP1 CPT inconclusive and 12-LOX inh 4%.
`CCOC(=O)c1noc2nc(C)n(Cc3nc(-c4ccc(OC)c(OC)c4)oc3C)c(=O)c12` gave 12-LOX inh -12%.
For Cc1ccc(-c2nc3ccccn3c2NC(=O)c2ccco2)cc1 the results were RORg inh 40µM*, VP16 counter 12%, ELG1 repair inh 29%, TDP1 cell noCPT 0%, DT40 TDP1 CPT -8% and 12-LOX inh 0%.
CN(C)c1ccc(NC(=O)Nc2cccc(Cl)c2)cc1 was read as RORg inh inconclusive, VP16 counter -12%, ELG1 repair inh inconclusive, TDP1 cell noCPT inconclusive, DT40 TDP1 CPT -15% and 12-LOX inh -10%.
C=CCn1nc(C)c(CN2CCC(Oc3ccccc3OC)(C(=O)O)CC2)c1C was read as 12-LOX inh -6%.
`COc1ccc(S(=O)(=O)Nc2cccc(-c3ccc4nncn4n3)c2)cc1F` gave RORg inh 31%, VP16 counter 2%, ELG1 repair inh -7%, TDP1 cell noCPT 2.3µM*, DT40 TDP1 CPT 2.3µM* and 12-LOX inh -19%.
c1coc(-c2nc3ccccc3nc2-c2ccco2)c1 was read as RORg inh 0%, VP16 counter 3%, ELG1 repair inh 18%, TDP1 cell noCPT inconclusive, DT40 TDP1 CPT 18µM* and 12-LOX inh 50µM*.
O=C(COC(=O)c1cc(=O)[nH]c2ccccc12)NCc1ccccc1Cl was read as ELG1 repair inh 14%, TDP1 cell noCPT 8%, DT40 TDP1 CPT 1% and 12-LOX inh inconclusive.
Screening CCN(CC)S(=O)(=O)c1ccc(OC)c(NC(=O)c2cc([N+](=O)[O-])ccc2N2CCOCC2)c1 returned TDP1 cell noCPT 16µM*, DT40 TDP1 CPT inconclusive and 12-LOX inh 6%.
`O=C(Nc1cccc(-c2nnc3n2CCCC3)c1)c1cnccn1` gave 12-LOX inh 25%.
CCN(CC)S(=O)(=O)c1cccc(C(=O)Nc2cc(C)nn2-c2ccccc2)c1 was read as RORg inh 18%, VP16 counter -1%, ELG1 repair inh 23µM*, TDP1 cell noCPT inconclusive, DT40 TDP1 CPT 2% and 12-LOX inh -19%.
For CCc1nnc(NC(=O)CSc2nncc(=O)n2N)s1 the results were RORg inh inconclusive, VP16 counter 1%, ELG1 repair inh 12%, TDP1 cell noCPT 18%, DT40 TDP1 CPT 9% and 12-LOX inh -10%.
Screening Cc1oc(-c2ccccc2)nc1C(=O)NCc1ccccc1 returned 12-LOX inh 18µM*.
Screening Cc1nnc(SCc2cc(=O)[nH]c(/N=C(\N)Nc3ccccc3Sc3ccccc3)n2)s1 returned RORg inh 43%, VP16 counter -21%, ELG1 repair inh -3%, TDP1 cell noCPT -3%, DT40 TDP1 CPT -5% and 12-LOX inh 2%.
`CC(C)NC(=O)NC(=O)COC(=O)c1ccccc1F` gave RORg inh 11µM*, VP16 counter -12%, ELG1 repair inh 4%, TDP1 cell noCPT 13%, DT40 TDP1 CPT 5% and 12-LOX inh -4%.
For CN(C)c1ccc(N=C/C=C2/N(C)c3ccccc3C2(C)C)cc1 the results were RORg inh -21%, VP16 counter inconclusive, ELG1 repair inh inconclusive, TDP1 cell noCPT 5.2µM*, DT40 TDP1 CPT 7.3µM* and 12-LOX inh inconclusive.
For Cc1c(C(=O)Nc2ccc(F)cc2)oc2ccc(S(=O)(=O)N3CC(C)CC(C)C3)cc12 (configuration not stated) the results were RORg inh 1%, VP16 counter 1%, ELG1 repair inh inconclusive, TDP1 cell noCPT 15µM*, DT40 TDP1 CPT 18µM* and 12-LOX inh -2%.
